Compound activity (PubChem)
Compounds with a hit are over-represented: about 7.4% of the library has one in this group of screens.
Rab9 promoter act – activators of Rab9 promoter; 320,000 compounds, 2.8% hits; Huh7 Rab9 promoter-luciferase reporter, luminescence, 24 h; Potency, µM (top dose mostly 9.22 µM), inactives show at the highest dose activation, negative = inhibition, most hits filed as activators; AID 485297; note: % of control where 0% means no effect; nearly all actives have a fitted effect of over 60% in size
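Using Huh7 cells stably transfected with Rab9 promoter–luciferase, compounds were incubated 24 h at 37 °C, 5% CO2; luciferase luminescence was read 10 min after reagent addition.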
NPC1 prom act – NPC1 promoter activation; Potency, µM (titrated, usually from 9.22 µM), for the others: at the top dose activation, actives largely listed as activators; 320,000 compounds, 2.4% hits; Huh7 NPC1 promoter luciferase reporter, 24 h; AID 485313; note: % of control where 0% means no effect; nearly all actives have a fitted effect of over 60% in size
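Cells: Huh7 expressing luciferase under the NPC1 promoter, 1500/well. Seeded 2 h, compound added, incubated 24 h at 37 °C. Luciferase reagent, 10 min ambient, then luminescence.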
FLuc counter – counter-screen for miR-21 project: firefly luciferase inhibitors or activators; P08659; purified FLuc, Km substrates, luminescence inhibition; Potency, µM (titrated, usually from 57.5 µM), for the others: top-dose activity change, negative = inhibition, usual class: inhibitors; 360,000 compounds, 6.9% hits;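 note: plate controls were vehicle for no effect and reference inhibitor for full effect; nearly all actives have a fitted effect of over 55% in size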
Target sequence (P08659 whole entry, looked up): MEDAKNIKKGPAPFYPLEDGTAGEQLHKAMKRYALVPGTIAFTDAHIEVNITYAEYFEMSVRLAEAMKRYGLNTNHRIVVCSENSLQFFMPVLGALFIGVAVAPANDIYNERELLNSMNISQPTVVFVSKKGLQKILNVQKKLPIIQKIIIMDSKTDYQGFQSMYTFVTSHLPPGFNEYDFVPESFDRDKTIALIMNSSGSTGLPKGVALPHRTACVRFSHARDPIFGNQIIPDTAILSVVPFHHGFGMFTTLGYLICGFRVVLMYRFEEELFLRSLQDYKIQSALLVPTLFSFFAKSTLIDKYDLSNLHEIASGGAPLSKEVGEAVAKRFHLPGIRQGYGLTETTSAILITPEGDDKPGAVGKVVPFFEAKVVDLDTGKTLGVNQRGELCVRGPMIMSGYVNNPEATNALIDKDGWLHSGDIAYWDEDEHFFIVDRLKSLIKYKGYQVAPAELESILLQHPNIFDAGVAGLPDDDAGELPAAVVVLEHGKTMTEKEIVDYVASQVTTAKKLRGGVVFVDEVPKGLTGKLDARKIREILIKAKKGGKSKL
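Purified P. pyralis luciferase (10nM final) with 10uM D-luciferin and 10uM ATP (Km levels) in 50mM Tris acetate pH 7.5, 10mM Mg acetate, 0.01% Tween-20, 0.05% BSA; qHTS 6-point titration, ~60 µM downward; luminescence read.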
ELG1 genotox – induces genotoxicity in HEK293T cells with luciferase-tagged ELG1. 330,000 compounds, 1.3% hits. HEK293T ELG1-luciferase reporter, luminescence, 16 h. Potency, µM (titrated, usually from 46 µM), for inactives: at the top dose activity change, positive = activation, usual class: activators; note: % of control where 0% means no effect; nearly all actives have a fitted effect of over 60% in size
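Luminescence read-out: rising ELG1-luciferase signal, reflecting elevated ELG1 protein under genetic stress, flags genotoxic compounds. Cells were treated for 16 hr at 37 °C before ONE-Glo detection.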
SMN2 splice enh – increases expression of the SMN2 splice variant. HEK293 SMN2-luciferase splicing reporter, luminescence, 30-36 h. Potency, µM (doses to about 46.1 µM), for inactives: at the top dose activity change, positive = activation, usual class: activators. 210,000 compounds, 2.8% hits. AID 1458; note: % of control where 0% means no effect; nearly all actives have a fitted effect of over 55% in size
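HEK293 cells carry an SMN2 […]–luciferase reporter in which exon 7 inclusion puts luciferase in frame. Cells were plated 10-12 h before compound addition, then incubated 30-36 h at 37C. ONE-Glo luminescence was read; sodium butyrate at 4.5 mM final served as control.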
* hit, by the source's call; ? = inconclusive; · = not tested or not shown; [ ] = remark or other dose. Calls come from the whole dose curve; as a rule, active = well fitted curve in the direction sought with a large enough effect; inconclusive = small, poorly fitted or top-dose-only effect, or another doubt; inactive = no such curve, though single readings can be large; an effect the other way counts as inactive or inconclusive. Potency is the fitted concentration of half-maximal effect.

SMILES	Rab9 promoter act	NPC1 prom act	FLuc counter	ELG1 genotox	SMN2 splice enh
Cc1ccc(Nc2nc3ccccc3s2)c(C)c1	1.3µM*	2µM*	0.6µM*	2.1µM*	2.5µM*
CCc1nc2oc3ccccc3c(=O)c2c(=O)n1-c1ccccc1	3%	14%	-1%	13µM*	11µM*
Cc1cccc2c1N(Cc1ccccc1OCCC(C)C)C(=O)C2=O	·	·	-2%	·	?
Cc1nnc(NC(=O)c2ccncc2)s1	8%	-1%	-12%	-1%	-13%
C=CCNC(=O)c1ccc(-c2cccc([N+](=O)[O-])c2)o1	?	?	?	?	22µM*
Nc1n[nH]c(N)c1N=Nc1ccc(F)cc1	?	7%	?	1%	14%
COC(=O)C1OC(=O)C2OC23[C@]2(C)C(OC(C)=O)CC4C(C)(C)C(=O)CC[C@]4(C)C2CC[C@@]13C (stereo partly drawn)	·	·	·	·	4%
COc1ccc(C(=O)c2cc3cccc(OC)c3o2)cc1	3.2µM*	3.2µM*	9.5µM*	?	14µM*
Cc1ccc2c(=O)cc(C(=O)Nc3cccc(Cl)c3C)oc2c1C	·	·	-1%	·	25%
C[C@@H](CSC(=N)N)C(N)=O	·	·	·	·	-16%[9.22 µM]
Cc1noc(C)c1S(=O)(=O)Nc1ccc(C(=O)Nc2ccc(Br)cc2)cc1	·	·	?	·	5%
C/C(CC(=O)Nc1cc(C)ccn1)=N\NC(=O)c1ccc(C(C)(C)C)cc1	9%	0%	11µM*	0%	·
Clc1cccc(Nc2nc(-c3cccnc3)cs2)c1	21%	1%	13µM*	?	5%
CN(c1cccc(NC(=O)c2ccc(C(C)(C)C)cc2)c1)S(C)(=O)=O	?	11%	0.48µM*	-16%	·
CC(Sc1ccccc1)C(=O)NCCc1ccccc1 (stereo not drawn)	27%	19%	?	11%	·
CCOc1ccccc1-n1nnnc1SCc1nc2ccccc2s1	17%	14%	13µM*	-4%	-28%
CCS/C(N)=N/N=C/c1cc(C)ccc1O	?	1.6µM*	0.95µM*	1.2µM*	11µM*
CCc1c2c(nc3ccc(OC)cc13)OC(CC)C2 (stereo not drawn)	·	·	·	·	-19%
CCc1cccc(C)c1NC(=O)CCCN1C(=O)CN(C)C1=O	1%	-2%	-1%	-1%	·
CCOC(=O)CNC(=O)CSc1ncnc2c1cnn2-c1ccc(Cl)cc1	-2%	1%	-2%	12%	16%
COC(=O)c1c(-c2ccc(F)cc2)csc1NC(=O)C1CCCO1 (stereo not drawn)	23%	17%	27µM*	7%	0%
c1coc(-c2nnc(NC3=NCCC3)o2)c1	3.5µM*	?	19µM*	16µM*	13µM*
Cc1ccc(C(=O)O)cc1-c1ccc(C=C2C(=O)c3ccccc3C2=O)o1	-4%	0%	17µM*	0%	16%
O=C(Nc1ccc(O)cc1)c1c(O)c2c([nH]c1=O)CCCC2	0.56µM*	1.3µM*	6µM*	?	11µM*
CCc1ccc2nc(N(CCN(C)C)C(=O)c3ccc4ncsc4c3)sc2c1	1.8µM*	2.8µM*	13µM*	3.7µM*	·
SMILES	Rab9 promoter act	NPC1 prom act	FLuc counter	ELG1 genotox	SMN2 splice enh
Cc1csc(NC(=O)/C=C/c2ccc3c(c2)OCO3)n1	?	-1%	0.95µM*	2.9µM*	13µM*
CCCc1nc2ccc(NC(C)=O)cc2c(=O)n1Cc1ccc(Cl)cc1	?	3.5µM*	?	?	5%
CNC(=O)c1ccccc1NC(=O)C1CC(=O)N(C(C)C)C1 (stereo not drawn)	-6%	0%	0%	1%	·
O=C(CSc1nc(-c2ccccc2)nc2ccc(F)cc12)Nc1cccc(C(=O)O)c1	-6%	-4%	?	-2%	·
C=CCn1c(=NC(=O)c2cccs2)sc2cccc(OC)c21	14%	-1%	15µM*	-8%	·
CCOC(=O)c1ccc(NC(=O)c2ccccc2C)cc1	?	?	?	15%	?
CCCCN(C(=O)NC(=O)Nc1nc2ccc(OC)cc2s1)S(C)(=O)=O	?	?	24µM*	8.2µM*	22µM*
COc1ccc(OCc2cc(C(=O)N(C)Cc3nnc(C)o3)no2)c(Cl)c1	3.5µM*	3.2µM*	8.5µM*	?	·
CCc1ccc(NC(=O)CC2C(=O)N(c3ccc(OC)cc3)C(=O)N2Cc2ccc(OC)cc2)cc1 (stereo not drawn)	·	·	-7%	·	·
CCc1cccc2nc3c(c([Si](CC)(CC)CC)c12)Cn1c-3cccc1=O	·	·	·	·	-26%
Cc1ccc(N2CCN(S(=O)(=O)N3CCCCCC3)CC2)cc1Cl	-2%	0%	8%	1%	-32%
O=C(O)CCC(=O)Nc1ccc(N2CCCCCC2)cc1	-4%	10%	19µM*	0%	?
CCN(CC)c1ccc(C=Nc2ccccc2)c(O)c1	-1%	-8%	4.3µM*	6%	20%
CC(Oc1ccccc1)C(=O)Nc1ccc(C(=O)OCc2cc(=O)n3ccsc3n2)cc1 (stereo not drawn)	·	·	0%	·	·
CSc1ccccc1C(=O)Nc1cc(C)cc(C)c1	-2%	-1%	?	0%	-19%
COc1ccc(Oc2ncc3ncc(=O)n(Cc4ccc(F)cc4)c3n2)cc1	·	·	·	·	-51%
O=C(N/N=C/c1ccc(Cl)cc1)c1n[nH]c2c1CCCC2	18%	?	?	8.2µM*	·
Cc1ccc(S(=O)(=O)N2CCN(Cc3ccco3)CC2)c(C)c1	-1%	10%	-2%	-4%	·
COc1ccc(C)cc1NC(=O)CCc1c(C)nn(-c2ccc(N3CCCCC3)nn2)c1C	?	?	12µM*	4%	·
Cc1csc(NC(=O)c2ccc(C(=O)Nc3nc(C)cs3)cc2)n1	9%	5%	-8%	2%	·
Brc1cccc(Nc2nc(-c3cccnc3)cs2)c1	21%	?	9.5µM*	?	·
C/C(=N\Nc1ccccc1[N+](=O)[O-])c1ccc(N2CCOCC2)cc1	3.2µM*	2.8µM*	3.4µM*	?	?
CCOc1ccc(C(=S)NC2CCCCC2)cc1	?	3.2µM*	12µM*	14%	3%
CCOC(=O)c1cc(-c2ccc(C)cc2)n(CCC(=O)N2CCN(c3ccccn3)CC2)c1C	-5%	-4%	-1%	-12%	-27%
Cc1oc2ncn(CC(C)C)c(=O)c2c1C(=O)N1CCN(c2cccc(C(F)(F)F)c2)CC1	·	·	8%	·	·
Cc1cccc(CCNC(=O)c2nc(-c3ccc(Cl)cc3)n3c2CCCCC3)c1	·	·	-16%	·	·
Cc1ccc(-n2ncc3c(NNC(=O)c4ccco4)ncnc32)cc1C	17%	8%	?	27%	·
COc1cccc(NC(=O)COC(=O)c2c(F)cccc2F)c1	-3%	-2%	11µM*	2%	14%
CCOC(=O)Nc1nnc(-c2ccc(OC)c(OC)c2)s1	6%	-3%	1%	4%	5.6µM*
